Test results reported in publication PMC5540273 (PLoS ONE, 2017).

Key:
Details in all cases: concentration: 1 μM, replicates: in singlicate; n = 1
[1] = tested on: LCK
[2] = tested on: LIMK1
[3] = tested on: LIMK2
[4] = tested on: T1, LKB1
T1 construct: gene STK11

[5] = tested on: T2, LOK
T2 construct: gene STK10

[6] = tested on: LRRK2
[7] = tested on: LTK
[8] = tested on: LYN
[9] = tested on: T3, LZK
T3 construct: gene MAP3K13

[10] = tested on: MAK
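Further: KINOMEscan kinase panel screen.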

| Compound | %Inh [1] [%] | %Inh [2] [%] | %Inh [3] [%] | %Inh [4] [%] | %Inh [5] [%] | %Inh [6] [%] | %Inh [7] [%] | %Inh [8] [%] | %Inh [9] [%] | %Inh [10] [%] |
| --- | --- | --- | --- | --- | --- | --- | --- | --- | --- | --- |
| COc1cc(Nc2nccc(N3CCC(NS(=O)(=O)c4ccc(NC(C)=O)cc4)CC3)n2)cc(OC)c1OC [GSK1379825] | 18 | 93 | 100 | 0 | 2 | 29 | 0 | 56 | 27 | 61 |
| Cn1cc(-c2ccc3c(c2)CCN3C(=O)Cc2cc(F)cc(C(F)(F)F)c2)c2c(N)ncnc21 [GSK2635225] | 62 | 0 | 0 | 16 | 84 | 0 | 18 | 26 | 3 | 26 |
| Cc1ccc(NC(=O)c2ccc(Cl)c(Cl)c2)cc1-c1ccc(C(=O)Nc2ccncc2)cc1 [GSK1398460] | 91.9 | 19 | 0 | 0 | 0 | 0 | 11 | 83 | 0 | 100 |
| COc1ccc(C2=C(Nc3cccc(O)c3)C(=O)NC2=O)cc1 [SB-390766] | 0 | 0 | 10 | 0 | 0 | 5 | 30 | 52 | 6 | 0 |
| Cc1ccc(O)cc1Nc1ccnc2cc(-c3ccc(CN4CCCCC4)o3)ccc12 [GW557777] | 99.7 | 6 | 8 | 0 | 17 | 19 | 0 | 95.3 | 0 | 0 |
| Cc1ccc(C)c(NC(=O)Nc2ccc(C)c(-c3ccc(C(=O)Nc4ccncc4)cc3)c2)c1 [GSK1398473] | 47 | 25 | 2 | 0 | 0 | 0 | 0 | 17 | 0 | 65 |
| Cc1ccc(Nc2ccnc(Nc3ccc(C)c(F)c3)n2)cc1O.Cl [GW582868] | 59 | 0 | 0 | 0 | 5 | 57 | 0 | 22 | 24 | 17 |
| CCOc1nccc(-c2c(-c3ccc(F)cc3)ncn2C2CCNCC2)n1 [SB-249175] | 82 | 3 | 11 | 30 | 0 | 0 | 4 | 12 | 3 | 1 |
| CS(=O)(=O)c1cccc(CNc2nc(Nc3ccc4c(c3)CCC(=O)N4)ncc2C(F)(F)F)c1 | 0 | 0 | 0 | 34 | 0 | 16 | 0 | 16 | 0 | 0 |
| c1ccc(Oc2ccc(Nc3ccnc4cc(-c5ccc(CN6CCCCC6)o5)ccc34)cc2)nc1 [GW567143] | 88 | 0 | 0 | 6 | 39 | 35 | 0 | 6 | 12 | 4 |
| O=C(Nc1n[nH]c2nc(-c3cccc(O)c3)ccc12)C1CC1 [SB-711805] | 25 | 0 | 0 | 14 | 15 | 0 | 12 | 5 | 0 | 0 |
| O=C(O)C(F)(F)F.O=c1[nH]ccc2nc(N[C@@H]3CCNC3)nc(Nc3cc(Cl)cc(Cl)c3)c12 [GSK2188764] | 0 | 19 | 13 | 43 | 70 | 97.3 | 31 | 21 | 7 | 16 |
| COc1ccc(C)c(Nc2ccnc(Nc3ccc(-c4cnc[nH]4)cc3)n2)c1.Cl [GW784041] | 75 | 31 | 16 | 0 | 57 | 0 | 42 | 30 | 0 | 0 |
| CC(=O)Nc1cn2nc(Oc3cccc(NC(=O)c4cccc(C(F)(F)F)c4)c3)ccc2n1 | 99.5 | 0 | 14 | 0 | 90.1 | 8 | 0 | 97.9 | 0 | 0 |
| Cl.O=C(Nc1ccc(Oc2ccc3[nH]c(NC(=O)c4ccco4)nc3c2)cc1)Nc1cc(C(F)(F)F)ccc1F [GW683134] | 98.4 | 17 | 0 | 0 | 99.7 | 65 | 74 | 70 | 0 | 19 |
| Nc1ncnc2scc(-c3ccc(NC(=O)Cc4cc(F)ccc4F)cc3)c12.O=C(O)C(F)(F)F [SB-731254-M] | 54 | 55 | 96 | 29 | 81 | 0 | 71 | 16 | 0 | 20 |
| CN(C)CCNS(=O)(=O)c1ccc(-c2ccnc3[nH]ccc23)cc1 [GSK977620] | 23 | 0 | 0 | 0 | 0 | 47 | 4 | 0 | 0 | 84 |

| Compound | %Inh [1] [%] | %Inh [2] [%] | %Inh [3] [%] | %Inh [4] [%] | %Inh [5] [%] | %Inh [6] [%] | %Inh [7] [%] | %Inh [8] [%] | %Inh [9] [%] | %Inh [10] [%] |
| --- | --- | --- | --- | --- | --- | --- | --- | --- | --- | --- |
| Cc1cc(-c2ccnc(Nc3cccc(C#N)c3)n2)cc(C)c1O [GSK1440913] | 18 | 14 | 42 | 86 | 17 | 0 | 0 | 20 | 0 | 36 |
| CCn1cnc2c(NCc3ccccc3)ncnc21 [SKF-96418] | 0 | 0 | 0 | 25 | 5 | 0 | 0 | 0 | 34 | 0 |
| COc1cccc(NC(=O)NCCNc2ccnc(Nc3ccc(F)cc3)n2)c1 [GSK1379879] | 6 | 0 | 18 | 6 | 0 | 0 | 0 | 0 | 11 | 56 |
| CCn1c(-c2nonc2N)nc2c(-c3ccccc3)ncc(OCCCN)c21.O=C(O)C(F)(F)F.O=C(O)C(F)(F)F [GSK260205] | 29 | 1 | 0 | 0 | 98.7 | 28 | 0 | 0 | 0 | 0 |
| CCNc1nccc(-c2c(-c3ccc(F)cc3)ncn2C2CCN(C)CC2)n1 | 11 | 0 | 7 | 0 | 0 | 0 | 0 | 0 | 0 | 0 |
| Fc1cc(Cl)ccc1Nc1ccnc2cc(-c3ccc(CN4CCSCC4)o3)ccc12 [GW560106] | 98.4 | 0 | 0 | 11 | 73 | 22 | 61 | 74 | 32 | 32 |
| CC(C)(C)c1ccc(C(=O)Nc2cn3cc(-n4ccnc4)ccc3n2)cc1 | 0 | 0 | 10 | 0 | 0 | 12 | 0 | 10 | 0 | 18 |
| N#Cc1cnc2cc(-c3cnc(CNCCN4CCOCC4)s3)ccc2c1Nc1ccc(Oc2ccccc2)cc1 [GW664114] | 99.7 | 6 | 0 | 0 | 88 | 0 | 0 | 90 | 76 | 28 |
| COC(=O)Nc1nc2ccc(Oc3ccc(CC(=O)Nc4cc(C(F)(F)F)ccc4F)cc3)cc2[nH]1 [GW680903] | 22 | 1 | 7 | 0 | 78 | 33 | 0 | 7 | 28 | 37 |
| Cc1cccc(Nc2nc(N[C@H]3CCCC[C@H]3N)ncc2C(N)=O)c1.Cl [GSK986310] | 47 | 15 | 18 | 0 | 0 | 21 | 52 | 34 | 0 | 27 |
| Cc1ccc(NC(=O)c2cccc(N3CCCCC3)c2)cc1-c1ccc(C(=O)NCC2CC2)cc1 [GSK1917008] | 38 | 8 | 100 | 0 | 32 | 22 | 7 | 0 | 0 | 24 |
| CN(c1ccc(NC(=O)Nc2cccc(Cl)c2)cc1)c1ccnc(N)n1.Cl [GW830707] | 7 | 0 | 0 | 20 | 97.8 | 66 | 12 | 0 | 0 | 11 |
| Cc1ccc(NC(=O)c2ccnc(N3CCCCC3)c2)cc1-c1ccc(C(=O)NCC2CC2)cc1 [GW775610] | 29 | 0 | 0 | 34 | 79 | 0 | 15 | 0 | 0 | 13 |
| Cl.Cl.NC(CNC(=O)c1cc(Br)c(-c2ccnc3[nH]ccc23)s1)c1ccccc1 (stereo not drawn) [GSK1322949] | 3 | 0 | 0 | 69 | 0 | 31 | 0 | 0 | 7 | 19 |
| Cc1ccc(-c2ccc3occ(-c4ccc(S(C)=O)cc4)c3c2)nn1 (stereo not drawn) | 0 | 0 | 0 | 0 | 0 | 0 | 0 | 1 | 1 | 0 |
| CSc1ccc(NC2=C(c3ccc(Cl)cc3)C(=O)NC2=O)cc1 [SB-317658] | 0 | 11 | 1 | 54 | 29 | 43 | 27 | 26 | 0 | 37 |
